Source: PubChem BioAssay (EPA / NIEHS)
Where a structure was tested more than once in an assay, its records may differ in their call. Calls of active or inactive are those of the source. Rule for the calls: active = hit-call score of the fitted dose curve at least 0.9, where 1 is the maximum; inactive = score below 0.9.

read-out: BCL2L11 (gene 10018); experiment: LTEA_HepaRG_BCL2L11: Life Technologies and Expression Analysis (LTEA) Assay for Bcl-2 (BCL2L11) gene using HepaRG (AID 2283473); conditions: mRNA level, 48 h; actives raise or lower the signal
Experimental: LTEA_HepaRG is a cell based, multiplexed-readout assay that uses HepaRG, a human liver cell line, with measurements taken at 48 hours after chemical dosing on a 96-well plate.LTEA_HepaRG_BCL2L11 is one of 102 assay component(s) measured in the LTEA HepaRG cell culture assay. It is a marker of Cell proliferation, survival, death.Data from the assay component LTEA_HepaRG_BCL2L11 was analyzed into 1 endpoint. This assay endpoint, LTEA_HepaRG_BCL2L11, was analyzed with bidirectional fitting relative to DMSO as the negative control and baseline of activity. Using a type of inducible reporter, measures of mRNA induction for gain or loss-of-signal activity can be used to understand regulation of transcription factor activity. To generalize the intended target to other relatable targets, this assay endpoint is annotated to the cell cycle intended target family, where the subfamily is Cell proliferation, survival, death.
A total of 1060 chemcials from the ToxCast library were tested in eight-point concentration-response experiments. Cell culture and cytotoxicity assays were conducted at Thermo Fisher Scientific's Custom Services facility (Madison, WI). A single lot of human HepaRG cells (Thermo Fisher Scientific, Frederick, MD) was used for the cell culture experiments. 96-well format collagen type I coated plates of human HepaRG cells were prepared using established methods. Briefly, cryopreserved HepaRG cells were thawed, plated at a density of approximately 100,000 cells/well in HepaRG Thaw, Plate, and General Purpose media (HPRG770, Thermo Fisher Scientific), and incubated for 48 hours. 0.5% DMSO was selected as vehicle control to balance the requisite need of DMSO in HepaRG cultures to maintain differentiation (for example, baseline metabolism, proportions of hepatocytes vs. cholangiocytes), while enabling further hepatic receptor pathway activation (for example, PXR and CAR) in response to chemical exposure. 48 hours after plating, the culture medium was replaced with HepaRG Serum-Free Incudtion Media. Cells were exposed to each test chemical in duplicate and maintained in CO2 incubators for another 48 hours. Chemical plates were thawed to room temperature and 200x concentrations of treatment groups were prepared. 8-point conentration-reponse curves were made with the highest exposure at 100 uM, followed by half-log dilutions, all in 0.5% DMSO. Each test plate contained variouse controls, induction positive controls (1mM phenobarbital), cytotoxicity positive controls ([…] aflatoxin B1), vehicle controls (0.5% DMSO), and total lysis controls (0.5% DMSO). Cell morphology images were taken using an Essen IncuCyte FLR automated microscope, with six 96-well plates imaged in about 24 minutes. Images were captured and exported and JPEG files. Spent culture media was transfered to black-well plates for the LDH assay, and remaining media was sorted at -80 C for later use. Cells were treated with RLT buffer and frozen until shipped for gene expression analysis. Total RNA was isolated from the cell suspension in 75 uL of Buffer RLT (Qiagen, Germantown, MD 20874) by Quintiles/Expression Analysis (Durham, NC) using a custom isolation procedure. Total RNA from each plate well was transferred to a preamplification plate. Fluidigm's 96.96 Dynamic ArrayTM (Fluidigm, Amsterdam, the Netherlands) technology was used for gene expression analyses by quantitative reverse transcription polymerase chain reaction (qRT-PCR, performed by Quintiles/Expression Analysis, Durham, NC)89. Standard TaqManTM Assays (Applied Biosystems/ThermoFisher Scientific, Foster City, CA) were used to assess the expression of 93 genes selected based on their selectivity and sensitivity to important hepatic receptors known to be modulated by environmental chemicals; importance in human hepatocyte functionality; and hepatotoxicity. […]

Structure (SMILES)	outcome	AC50
COP(=O)(OC)OC=C(Cl)Cl	inactive	
Clc1ccccc1-c1nnc(-c2ccccc2Cl)nn1	inactive	
CC(C)N(C(=O)COc1nnc(C(F)(F)F)s1)c1ccc(F)cc1	inactive	
CC(C)(C)C(O)/C(=C\c1ccc(Cl)cc1Cl)n1cncn1 (stereo not given)		79.8 µM (active)
O=C(Nc1ccccc1)Nc1cnns1	inactive	
O=S1OCC2C(CO1)C1(Cl)C(Cl)=C(Cl)C2(Cl)C1(Cl)Cl (stereo not given)	inactive	
CNC(=O)Oc1cccc(N=CN(C)C)c1	inactive	
CNC(=O)Oc1ccccc1OC(C)C	inactive	
Oc1ccc(Cl)cc1Cc1ccccc1	inactive	
Oc1cc(Cl)ccc1Oc1ccc(Cl)cc1Cl	inactive	51 µM (active)
CCC(C)(C)C(=O)OC1=C(c2ccc(Cl)cc2Cl)C(=O)OC12CCCCC2	inactive	
CC1(C)C(C=C(Cl)Cl)C1C(=O)OC(C#N)c1ccc(F)c(Oc2ccccc2)c1 (stereo not given)	inactive	
Cc1[nH]c(=O)n(C(C)(C)C)c(=O)c1Cl	inactive	
N#CN	inactive	
CCOCN(C(=O)CCl)c1c(C)cccc1CC		67.5 µM (active)
COP(=S)(OC)Oc1ccc([N+](=O)[O-])cc1	inactive	
O=[N+]([O-])c1c(Cl)c(Cl)c(Cl)c(Cl)c1Cl	inactive	
CCC(C)Nc1c([N+](=O)[O-])cc(C(C)(C)C)cc1[N+](=O)[O-] (stereo not given)	inactive	
CCC(C)(NC(=O)c1cc(Cl)c(C)c(Cl)c1)C(=O)CCl (stereo not given)	inactive	
CC[C@H](C)[C@H]1O[C@]2(C=C[C@@H]1C)C[C@@H]1C[C@@H](C/C=C(\C)[C@@H](O[C@H]3C[C@H](OC)[C@@H](O[C@H]4C[C@H](OC)[C@@H](O)[C@H](C)O4)[C@H](C)O3)[C@@H](C)/C=C/C=C3\CO[C@@H]4[C@H](O)C(C)=C[C@@H](C(=O)O1)[C@]34O)O2 (tested in a mixture with another compound)		10.7 µM (active)

Structure (SMILES)	outcome	AC50
O=[N+]([O-])/N=C1\NCCN1Cc1ccc(Cl)nc1		23.3 µM (active)
N#Cc1c(Cl)c(Cl)c(Cl)c(C#N)c1Cl	inactive	
CCN(CC)C(=O)SCc1ccc(Cl)cc1	inactive	
C[C@H]1[C@H](c2ccc(Cl)cc2)SC(=O)N1C(=O)NC1CCCCC1		67.2 µM (active)
O=S(=O)(O)C(F)(F)C(F)(F)C(F)(F)C(F)(F)C(F)(F)C(F)(F)C(F)(F)C(F)(F)F	inactive	
COc1nn(CSP(=S)(OC)OC)c(=O)s1	inactive	
COP(=S)(OC)Oc1ccc(SC)c(C)c1	inactive	
O=C1c2ccccc2C(=O)N1SC(Cl)(Cl)Cl	inactive	
CNC(=O)CSP(=S)(OC)OC	inactive	
CC(C)(C)C(O)C(Oc1ccc(Cl)cc1)n1cncn1 (stereo not given)	inactive	
C#CCN1C(=O)COc2cc(F)c(N3C(=O)C4=C(CCCC4)C3=O)cc21	inactive	
ClC1C(Cl)C(Cl)C(Cl)C(Cl)C1Cl (stereo not given)	inactive	
O=C(O)CCCOc1ccc(Cl)cc1Cl	inactive	
CN1CSC(=S)N(C)C1	inactive	
O=C(O)COc1ccc(Cl)cc1Cl	inactive	
CCCN(CCOc1c(Cl)cc(Cl)cc1Cl)C(=O)n1ccnc1		12.7 µM (active)
CCCN(CCC)c1c([N+](=O)[O-])cc(C(F)(F)F)cc1[N+](=O)[O-]	inactive	
O=C(O)C(F)(F)C(F)(F)C(F)(F)C(F)(F)C(F)(F)C(F)(F)C(F)(F)F	inactive	
O=C(NC(=O)c1c(F)cccc1F)Nc1ccc(OC(F)(F)C(F)OC(F)(F)F)c(Cl)c1 (stereo not given)	inactive	
